Test results published in PubChem BioAssay (NCATS).
Records with an inconclusive call do not appear. A call without a number means that no potency is given here. Activity calls are given as the source filed them. Calls follow the shape of the dose curve; as a rule, active = well fitted curve in the direction sought with a large enough effect; inconclusive = small, poorly fitted or top-dose-only effect, or another doubt; inactive = no such curve, though single readings can be large; an effect the other way counts as inactive or inconclusive.

Legend:
[1] = qHTS of pediatric cancer cell lines to identify multiple opportunities for drug repurposing: Primary screen for BT-37 cells (AID 1347094); also: potency is read from the fitted curve at half-maximal effect
Summary of the method: (§1)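 Cells plated at 500-1,000/well in growth medium, compounds added after 5 h. MIPE tested at 11 points (from 0.78 nM), NPC at 8 points (from 0.59 nM). CellTiter-Glo luminescence after 48 h; concentration-response curves from primary screen.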

[2] = qHTS of pediatric cancer cell lines to identify multiple opportunities for drug repurposing: Primary screen for NB-EBc1 cells (AID 1347095); also: potency is read from the fitted curve at half-maximal effect
Summary of the method: as §1

[3] = qHTS of pediatric cancer cell lines to identify multiple opportunities for drug repurposing: Primary screen for U-2 OS cells (AID 1347096); also: nearly all actives have a fitted effect of over 50% in size
Summary of the method: (§2)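 Viability after 48 h compound treatment at 37C, 500-1,000 cells/well, read as ATP luminescence with CellTiter-Glo. Primary screens used 11-point (MIPE, 0.78 nM-46 µM) or 8-point (NPC, 0.59 nM-46 µM) final concentrations; follow-up screens used 11-point dilutions.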

[4] = qHTS of pediatric cancer cell lines to identify multiple opportunities for drug repurposing: Primary screen for NB1643 cells (AID 1347099); also: nearly all actives have a fitted effect of over 50% in size; also: potency is read from the fitted curve at half-maximal effect
Summary of the method: as §1

[5] = qHTS of pediatric cancer cell lines to identify multiple opportunities for drug repurposing: Primary screen for BT-12 cells (AID 1347101); also: nearly all actives have a fitted effect of over 25% in size; also: potency is read from the fitted curve at half-maximal effect
Summary of the method: (§3)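 Cells (500-1,000/well) rested 5 h, then received compounds for 48 h; metabolically active cells were measured by CellTiter-Glo luminescence. Final concentrations spanned up to 46 µM (MIPE, 11-point) or 0.59 nM-46 µM (NPC, 8-point) in primary screens, 11-point in follow-ups.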

[6] = qHTS of pediatric cancer cell lines to identify multiple opportunities for drug repurposing: Primary screen for SK-N-SH cells (AID 1347098); also: nearly all actives have a fitted effect of over 65% in size; also: potency is read from the fitted curve at half-maximal effect
Summary of the method: as §3

[7] = qHTS of pediatric cancer cell lines to identify multiple opportunities for drug repurposing: Primary screen for SK-N-MC cells (AID 1347093); also: potency is read from the fitted curve at half-maximal effect
Summary of the method: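 Metabolically active cells were quantified by ATP-dependent luminescence (CellTiter-Glo, 15 min at room temperature) following 48 h treatment. Cells had been plated at 500-1,000 per well and settled for 5 h beforehand.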

[8] = qHTS of pediatric cancer cell lines to identify multiple opportunities for drug repurposing: Primary screen for Saos-2 cells (AID 1347097); also: nearly all actives have a fitted effect of over 40% in size; also: potency is read from the fitted curve at half-maximal effect
Summary of the method: as §1

[9] = qHTS of pediatric cancer cell lines to identify multiple opportunities for drug repurposing: Primary screen for LAN-5 cells (AID 1347100); also: potency is read from the fitted curve at half-maximal effect
Summary of the method: as §2

SMILES	Potency [1]	Potency [2]	Potency [3]	Potency [4]	Potency [5]	Potency [6]	Potency [7]	Potency [8]	Potency [9]
Cc1ccnc(NS(=O)(=O)c2ccc(NC(=O)Nc3ccc(S(=O)(=O)Nc4nccc(C)n4)cc3)cc2)n1	10.9 µM (active)	14.8 µM (active)	inactive	inactive	24.3 µM (active)	–	–	–	–
Cc1n[nH]c(C)c1Cc1sc2c(c1C(=O)N1C[C@H](O)CO1)c(=O)n(C)c(=O)n2CC(C)C	inactive	inactive	inactive	1.05 µM (active)	inactive	inactive	–	–	–
CCN(c1ccccc1)c1cc(NC)[n+](C)c(C)n1	–	–	inactive	inactive	inactive	–	inactive	inactive	–
CCOc1cc(C(=O)Nc2ccc(Cl)c(-c3nc4ccccc4[nH]3)c2)cc(OCC)c1OCC	–	–	–	11.8 µM (active)	inactive	5.41 µM (active)	–	–	–
c1ccc(-c2nn3c(c2-c2ccnc4cc(OCCN5CCOCC5)ccc24)CCC3)nc1	–	–	inactive	–	inactive	inactive	inactive	–	–
N=c1nc(N2CCCCC2)cc(N)n1O	inactive	inactive	inactive	inactive	inactive	inactive	–	–	inactive
CC(C)(N)C(=O)N[C@H](COCc1ccccc1)C(=O)N1CCC2(CC1)CN(S(C)(=O)=O)c1ccccc12	–	inactive	inactive	23.5 µM (active)	–	30.4 µM (active)	23.5 µM (active)	–	inactive
O=C(Nc1ccc(F)c(C(F)(F)F)c1)Nc1nnc(-c2ccncc2)s1	inactive	–	inactive	–	–	–	20.9 µM (active)	inactive	inactive
NC[C@H](O)c1ccc(O)c(O)c1	inactive	inactive	inactive	inactive	inactive	inactive	–	inactive	inactive
O=c1ncn2nc(Sc3ccc(F)cc3F)ccc2c1-c1c(Cl)cccc1Cl	–	–	–	inactive	–	–	–	–	–
CN(C)c1ccc(C2Nc3ccc4ccccc4c3C3=C2C(=O)CC(C)(C)C3)cc1Br (stereo not drawn)	–	inactive	inactive	20.9 µM (active)	inactive	inactive	7.43 µM (active)	–	inactive
COc1cccc2cc(-c3nc(C4CCC(C(=O)O)CC4)n4ncnc(N)c34)[nH]c12 (stereo not drawn)	–	1.66 µM (active)	–	inactive	0.344 µM (active)	–	0.0235 µM (active)	–	inactive
COc1ccc(CCN2CCN(CCCc3ccccc3)CC2)cc1OC	–	–	inactive	–	–	inactive	18.7 µM (active)	–	–
CCOC(=O)N[C@@H]1CC[C@@H]2[C@@H](C1)C[C@H]1C(=O)O[C@H](C)[C@H]1[C@@H]2C=Cc1ccc(-c2cccc(F)c2)cn1	–	–	–	16.6 µM (active)	–	21.5 µM (active)	16.6 µM (active)	5.9 µM (active)	–
COc1ccc(-c2c(-c3ccc(O)cc3O)n[nH]c2C)cc1	–	38.2 µM (active)	inactive	–	–	–	–	–	–
CCn1c(-c2nonc2N)nc2cnc(Oc3cccc(NC(=O)c4ccc(OCCN5CCOCC5)cc4)c3)cc21	–	inactive	inactive	–	6.11 µM (active)	–	7.43 µM (active)	0.662 µM (active)	2.96 µM (active)

SMILES	Potency [1]	Potency [2]	Potency [3]	Potency [4]	Potency [5]	Potency [6]	Potency [7]	Potency [8]	Potency [9]
NC(=O)c1ccc(-c2nc(-c3ccc4c(c3)OCCO4)c(-c3ccccn3)[nH]2)cc1	–	–	inactive	inactive	inactive	–	inactive	–	inactive
CN[C@@H](C)C(=O)N[C@H]1CCCC[C@H]2CC[C@@H](C(=O)N[C@@H](c3ccccc3)c3cn(CCCCc4ccc(CCCCn5cc([C@@H](NC(=O)[C@@H]6CC[C@@H]7CCCC[C@H](NC(=O)[C@H](C)NC)C(=O)N76)c6ccccc6)nn5)cc4)nn3)N2C1=O	–	–	inactive	inactive	27.3 µM (active)	–	6.62 µM (active)	–	–
Clc1ccc(Nc2nnc(Cc3ccncc3)c3ccccc23)cc1	–	–	inactive	inactive	–	21.7 µM (active)	2.35 µM (active)	inactive	inactive
NNCCc1ccccc1	inactive	inactive	–	–	–	–	–	inactive	–
NC(N)=NC(=O)c1nc(Cl)c(N)nc1N	inactive	inactive	inactive	–	inactive	–	–	inactive	inactive
CNC(=O)c1ccccc1Sc1ccc2c(/C=C/c3ccccn3)n[nH]c2c1	–	1.5 µM (active)	–	–	17.4 µM (active)	–	2.99 µM (active)	13.3 µM (active)	–
CC1(C)Cc2c(-c3ccccc3)c(-c3ccc(Cl)cc3)c(CC(=O)O)n2C1	–	–	inactive	–	–	–	26.4 µM (active)	–	–
CC[C@H](Nc1ncnc2nc[nH]c12)c1nc2cccc(F)c2c(=O)n1-c1ccccc1	–	14.8 µM (active)	–	16.6 µM (active)	–	7.64 µM (active)	0.935 µM (active)	–	20.9 µM (active)
N#Cc1ccc(C(c2ccc(C#N)cc2)n2cncn2)cc1	–	–	inactive	–	–	–	–	–	inactive
Nc1nc2ccc(OC(F)(F)F)cc2s1	–	inactive	inactive	inactive	–	inactive	–	–	–
NCCCC(N)(C(=O)O)C(F)F (stereo not drawn)	inactive	inactive	inactive	–	inactive	inactive	–	inactive	inactive
COc1ccc2nc(S(=O)Cc3ncc(C)c(OC)c3C)[nH]c2c1 (stereo not drawn)	inactive	inactive	inactive	–	–	inactive	–	inactive	inactive
CCCCCCCc1ccc(CCc2cccc(O)c2C(=O)O)cc1	–	–	inactive	inactive	–	–	9.35 µM (active)	inactive	inactive
CNC(=O)c1ccc(C)c(-n2c(C)cc(OCc3ccc(F)cc3F)c(Br)c2=O)c1	inactive	–	inactive	–	–	inactive	–	–	20.9 µM (active)
COc1cc(Oc2ccnc3cc(OC)c(OC)cc23)ccc1NC(=O)NC(C)c1nccs1 (stereo not drawn)	inactive	–	inactive	inactive	–	–	–	–	–
